Results on 34 molecules are retold here after PubChem BioAssay AID686979 (National Center for Advancing Translational Sciences (NCATS), 2013).

In all, about 420,000 compounds went through this assay and about 50,000 (12%) were called active. Not shown: some 26% with an inconclusive outcome. Calls come from the whole dose curve; as a rule, active = well fitted inhibition curve with a large enough effect; inconclusive = small, poorly fitted or top-dose-only effect; inactive = flat fitted curve, though single readings scatter. What follows is part of a selection rich in actives, with near analogues and random picks from the rest.
% is set by controls: 0 for no effect and ±100 for the full control effect; potency is the fitted concentration of half-maximal effect.

The experiment in a line: qHTS for Inhibitors of human tyrosyl-DNA phosphodiesterase 1 (TDP1): qHTS in cells in presence of CPT. Note: nearly all actives have a fitted effect of over 55% in size. To be noted: chicken DT40 Tdp1-/-;hTDP1 cells + 20 nM CPT, ATP luminescence, 48 h; series mostly up to 46.2 µM; activity change, negative = growth inhibition: at the top concentration. An excerpt:
Human tyrosyl-DNA phosphodiesterase 1 (TDP1) is a novel repair gene, and we propose to use it as a new target for anticancer drug development. TDP1 is not an essential protein, but under treatment with topoisomerase I poison (camptothecin: CPT), TDP1 works as a critical factor for cell survival. To directly identify novel TDP1 inhibitors active in a cellular environment, we have knocked-out the Tdp1 gene in chicken DT40 cells (Tdp1-/-) and generated a complemented counterpart cells that contains a stable transfection of the human TDP1 gene (Tdp1-/-;hTDP1 cells). For the primary screen, Tdp1-/-;hTDP1 cells will be exposed to small molecules in the presence or absence of CPT, and their growth kinetics will be evaluated after 48 hours by measuring ATP activity. […] The hit compounds will then be evaluated in the presence or absence of CPT using Tdp1-/- cells. […] In tertiary assays, biochemical gel-based assays will be used to assess whether the hit compounds specifically target TDP1. To this end, we have screened this cell line against the MLSMR in two primary screens. In one screen we add CPT and in the other we screen in the absence of CPT; this AID represents the screen where CPT was present. NIH Chemical Genomics Center [NCGC] NIH Molecular Libraries Probe Centers Network [MLPCN] MLPCN Grant: MH095538 Assay Submitter (PI): Yves Pommier, NCI
DT40-hTDP1 cells with 20 nM Camptothecin (add 20 microL of 1 mM CPT stock in 1 L of cell culture medium) were dispensed at 400 cells/5microL/well in tissue culture treated 1536-well white wall/solid bottom assay plates (Greiner Bio-One North America, NC, U.S.A.) using a Multidrop Combi 8 channel dispenser (Thermo Fisher, Waltham, MA, USA). 23 nL compounds and controls were transferred using the pin tool (Kalypsys, San Diego, CA, USA) to the assay plates. The assay plates were then incubated at 37 masculineC for a minimum 48 hr. Three microL of Cell Titer Glo solution was added to the plates and incubated at RT in dark for 30 min. Luminescence was read using ViewLux (Perkin Elmer) with 1 sec exposure slow speed, high gain and 2x binning.
Turning to `CC(C)c1nc2ccc(C(=O)O)cc2[nH]1`, the “activity change, negative = growth inhibition” value is 20.3% (inactive). The same measure, in the same setting: in the case of `CCOc1ccc(CNC(=O)c2cc(=O)[nH]c3ccc(S(=O)(=O)N4CCCCC4)cc23)cc1` it was 6.67% (inactive). On the same count and under the same terms, in the case of `Cc1ccc2nc(Nc3ccccc3O)nc(-c3ccccc3)c2c1` it was -22.7% (inactive). Same read-out and setting: as for `O=C(Nc1ccc(S(=O)(=O)N2CCCCC2)cc1)C1CC(=O)N(c2ccc(F)cc2)C1` (centres undefined), the figure is -7.16% (inactive); as for `CCOC(=O)N1CCC(NC(=O)c2cnn3ccccc23)CC1`, -1.32% (inactive). Consider `CC1CCC2(CC1)NC(=O)N(CC(=O)NCc1ccco1)C2=O` (centres undefined), for which the “activity change, negative = growth inhibition” value is 2.42% (inactive). Regarding `COc1ccc(Cl)cc1NC(=O)c1oc(C)nc1C`, the “activity change, negative = growth inhibition” value was -6.17% (inactive). With `COc1ccc(OC)c(NC(=O)c2ccc3c(c2)C(=O)N(c2ccc(OC(C)=O)cc2)C3=O)c1`, the “activity change, negative = growth inhibition” value was 5.37% (inactive). As to `CCOC(=O)Cn1nnnc1C`, the “activity change, negative = growth inhibition” value was 2.09% (inactive). On the same count and under the same terms, as for `CCOc1ccc(C(=O)Nc2ccc(S(=O)(=O)NCC3CCCO3)cc2)cc1OCC` (centres undefined), the figure is -12.9% (inactive); as for `CCOC(=O)CNC(=O)c1cc2c(=O)n3cccc(C)c3nc2s1`, -15.6% (inactive). On the same count and under the same terms, in the case of `N#C/C(=C\c1ccccc1F)c1nc2ccccc2c(=O)[nH]1` it was -10.3% (inactive). For `COc1cccc2cc(C(=O)N3CCN(C(=O)c4ccccc4)CC3)c(=O)oc12`, the “activity change, negative = growth inhibition” value was -16.3% (inactive). For the molecule `CCOC(=O)c1ccc(NC(=O)c2c(NCc3ccccc3)[nH]c(=O)[nH]c2=O)cc1`, the “activity change, negative = growth inhibition” value was 2.84% (inactive). As for `Cc1ccc(C)c(NC(=O)COC(=O)Cn2c(C)csc2=O)c1`, the “activity change, negative = growth inhibition” value was -13.9% (inactive). Still for that read-out and setting: in the case of `OC(c1ccc(Cl)cc1)C(CN1CCOCC1)c1ccccc1` (centres undefined) it was -26.3% (inactive); in that of `O=C(CNC(=O)c1ccc2ccccc2c1)Nc1ncccc1O`, -13.9% (inactive). Still for that read-out and setting: in the case of `CCOC(=O)c1ccc(-n2c(C)nc3c(cnn3-c3ccccc3C)c2=O)cc1` it was -14.8% (inactive). On the same count and under the same terms, in the case of `CCOCCOC(=O)C1=C(C)N(C)C(=O)NC1c1ccccc1F` (centres undefined) it was -20.7% (inactive). For `S=C(NN=Cc1ccccn1)Nc1ccccn1`, the Potency was 1.46 µM (active). `CCOC(=O)c1sc(NC(=O)CSc2nnc(-c3ccco3)o2)c(C(=O)OCC)c1C`: the “activity change, negative = growth inhibition” value is -25.3% (inactive). As to `CN(c1ccccn1)c1ncnc2[nH]ncc12`, the “activity change, negative = growth inhibition” value was -1.97% (inactive). On the same count and under the same terms, as for `O=C(CN1C(=O)CC(c2ccccc2)S(=O)(=O)c2ccccc21)NC1CCCC1` (centres undefined), the figure is -12.7% (inactive); as for `COC(=O)CCNc1ccc2c(c1)OCCO2`, -21% (inactive). Consider `COc1ccc(NC(=O)c2cnc(NS(=O)(=O)c3ccccc3)nc2)cc1`, for which the “activity change, negative = growth inhibition” value was 1.22% (inactive). On to `Cc1oc(C)c2c(=O)cc(-c3ccc4c(c3)OCO4)cc(OC(=O)c3ccc(Cl)cc3)c12`, for which the Potency was 20.6 µM (active).

On to `Cc1cccc(NC(=O)c2nc(S(=O)(=O)Cc3ccccc3)ncc2Cl)c1`, for which the Potency was 0.92 µM (active). Consider `Cn1c(C(=O)N2CCC(C(=O)N3CCN(c4ccccc4)CC3)CC2)cc2sccc21`, for which the Potency was 13 µM (active). `Cc1cc(C)c2nc(-c3cccnc3)cc(C(=O)Nc3ccc(S(=O)(=O)Nc4onc(C)c4C)cc3)c2c1`: the “activity change, negative = growth inhibition” value is 8.61% (inactive). `COc1cc(CNCc2ccc(OC)c3ccccc23)cc(OC)c1OC`: the Potency was 9.2 µM (active). Take `CCCNC(=O)c1ccc(N2CCC3(CC2)CC(c2cccc(Br)c2)=NO3)c(NC(=O)c2ccco2)c1`: the Potency is 5.17 µM (active). For the molecule `O=C(/C=C/c1ccccc1[N+](=O)[O-])OC1CCCCC1=O` (centres undefined), the “activity change, negative = growth inhibition” value was -14.9% (inactive).

Regarding `COCCCNC(=O)C1CCN(c2ccc(N3CCOCC3)nn2)CC1`, the “activity change, negative = growth inhibition” value is 3.6% (inactive). Still for that read-out and setting: as for `O=C(Nc1cccc(Cl)c1N1CCOCC1)c1cccnc1`, the figure is -20.9% (inactive).
